Assay outcomes: PubChem BioAssay, Broad Institute
In the library only some 3% were active in any assay of this set; here they are far more common.
MITF act: increases MITF-driven TRPM1 promoter luciferase signal. SK-MEL-5 TRPM1-promoter luciferase, 24 h; % of positive control, neutral wells = 0. activation, % at 12.5 µM. 300,000 tested, 0.75% active. AID 588334;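 active = mean activation of at least 80% with every replicate also reaching 80%; inconclusive = mean reaches 80% but some replicate falls short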;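 also: 0% = neutral control wells and 100% = parthenolide positive control wells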
Wnt act: Wnt/beta-catenin pathway activation | Wnt/beta-catenin reporter cell assay, activator, plate reader | AID 743398 | activation, % at 9.35 µM | 300,000 tested, 1.2% active; in the data active = activation above about 30%, passing the limit was not always enough; inconclusive = no clear call, values can overlap the other calls;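 also: 0% = neutral control wells and 100% = positive control wells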
esBAF inh: SWI/SNF esBAF complex inhibition; reporter increase, % at 12.5 µM; mouse ES cells, Bmi1-luciferase knock-in reporter, 24 h; 100% = twice the neutral-well signal; 350,000 tested, 2% active; in the data active = activation above about 40%; inconclusive = no clear call, values can overlap the other calls;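 also: 0% = median of the plate's neutral control wells and 100% = double that signal; a rise in the Bmi1 reporter signal indicates esBAF inhibition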
C2C12 statin: suppressors of simvastatin-induced myotoxicity in C2C12 myotubes; ATP luminescence, 48 h; scaled: DMSO 0, geranylgeraniol control 100; rescue of ATP level, % at 7.49 µM; 330,000 tested, 0.78% active;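 active = mean ATP rescue above about 67%, or every replicate alone reaching that limit, limit read from the data, passing the limit was not always enough; inconclusive = no clear call, values can overlap the other calls; inactive = mean under the limit and some replicate under it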;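 also: myotubes were challenged with 10 µM simvastatin during compound exposure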
* = called active by the depositor; ? = inconclusive; . = not tested or not shown.

SMILES	MITF act	Wnt act	esBAF inh	C2C12 statin
C[C@H](CO)N1C[C@H](C)[C@@H](CN(C)C(=O)Nc2ccc(C(F)(F)F)cc2)Oc2ccc(N(C)C)cc2CC1=O	.	.	2	-25
C[C@H](CO)N1C[C@H](C)[C@@H](CN(C)C(=O)Nc2ccccc2)Oc2ccc(NC(=O)Cn3cnnn3)cc2CC1=O	.	.	-8	22
COc1ccccc1-c1ccc2n(c1=O)C[C@@H]1[C@@H](CO)[C@H](C(=O)N3CCCCC3)N(C)[C@H]21	.	.	-1	3
O=C(Cc1ccccn1)NCC[C@@H]1CC[C@H](NC(=O)CN2CCOCC2)[C@H](CO)O1	.	.	3	-1
Fc1ccc2cnc(-c3cccnc3)cc2c1	48	9	31	-1
C[C@@H]1CCCCO[C@@H](CN(C)Cc2ccncc2)[C@@H](C)CN([C@@H](C)CO)C(=O)c2cc(NS(=O)(=O)c3cn(C)cn3)ccc2O1	.	.	-1	.
COc1ccccc1S(=O)(=O)N[C@@H]1CC[C@@H](CCNC(=O)C2CCOCC2)O[C@H]1CO	.	.	-5	-7
COc1ccc(C(=O)COC(=O)c2n[nH]c3ccccc23)c(OC)c1	96*	20	.	25
Cc1cccc(-c2noc(-c3ccc(Cl)cc3[N+](=O)[O-])n2)c1	71	43*	.	.
C[C@@H]1CCCCO[C@H](CN(C)C(=O)CCCN(C)C)[C@H](C)CN([C@H](C)CO)C(=O)c2cc(NC(=O)C3CCCCC3)ccc2O1	.	.	-7	.
CCC(C)(C)c1nnc(NC(=O)c2ccc([N+](=O)[O-])cc2)s1	67	4	48*	-29
O=C(O)c1ccc(C(=O)c2ccc3c(c2)C(=O)N(Cc2ccco2)C3=O)cc1	.	.	3	110*
Cc1ccc(Nc2nc(-c3cccnc3)cs2)cc1C	63	?	37	-30
COc1ccc2nc(NC(=O)CCc3ccc(OC)c(OC)c3)sc2c1	19	-2	.	.
CC(C)n1nnnc1SCC(=O)N1N=C(c2cccs2)CC1c1cccs1 (stereo unspecified)	60	5	71*	1
Fc1ccc(/C=C/c2nnc(-c3cccs3)o2)cc1	66	53*	.	.
Cc1noc(C)c1NC(=O)N(C)C[C@@H]1OCCCC[C@H](C)Oc2ccc(NS(=O)(=O)c3ccc(F)cc3)cc2C(=O)N([C@H](C)CO)C[C@@H]1C	.	.	7	22
Cn1c(=O)c2c(nc(NC3CCCCC3)n2CC(O)COc2ccccc2)n(C)c1=O (stereo unspecified)	8	.	7	81*
O=[N+]([O-])c1ccc(Oc2ccc(/C=N/O)cc2)nc1	10	0	.	.
NS(=O)(=O)c1ccc(NC(=O)c2ccc(OCC3CCCO3)cc2)cc1 (stereo unspecified)	15	-1	7	3
CC(=O)c1ccc(NC(=O)Nc2ccccc2)cc1	43	.	48*	-4
CCC(=O)Nc1ccc2c(c1)C(=O)N(C)[C@@H]1CC[C@@H](CC(=O)N3CCc4ccccc4C3)O[C@H]1CO2	.	.	-1	1
O=c1c2ccccc2oc2ccc(Oc3ccccc3)cc12	?	54*	31	-23
O=C1NC(c2ccc(Br)cc2)Nc2sc3c(c21)CCC3 (stereo unspecified)	-14	8	3	9
CCCn1cnc2cc(NCc3ccc(Br)cc3)ccc21	46	2	52*	2
SMILES	MITF act	Wnt act	esBAF inh	C2C12 statin
C[C@H]1CN([C@@H](C)CO)C(=O)c2cccc(NC(=O)Nc3ccc4c(c3)OCO4)c2O[C@@H]1CN(C)S(=O)(=O)c1cccs1	.	.	44*	-39
O=C(Nc1nc(-c2ccccc2)cs1)c1cccc([N+](=O)[O-])c1	25	.	61*	-17
C[C@H]1CN([C@@H](C)CO)C(=O)c2cc(C#CC3(O)CCCC3)cnc2O[C@@H]1CN(C)C(=O)C1CCOCC1	.	.	-9	-8
Cc1c(NC(=O)c2ccc3c(c2)OCO3)cccc1-c1nc2ccccc2o1	14	.	4	30
CNC[C@@H]1Oc2ccc(NC(=O)C3CCCCC3)cc2CC(=O)N([C@H](C)CO)C[C@@H]1C	.	.	-6	29
Cc1nc(NC(=O)C2CC2)sc1C(=O)Nc1ccccc1Cl	.	1	53*	-12
CCC(C)(C)NC(=S)Nc1ccc(-c2nc3ccc(C)cc3s2)cc1	31	6	.	.
Cc1nc(-c2ccc(NC(=O)C3CCCCC3)cc2)cs1	71	.	68*	-23
CCCSc1nc2c(cnn2-c2ccccc2)c(=O)n1N	.	41*	0	12
COc1ccc(-n2nc([N+](=O)[O-])c(=NCc3ccco3)n2O)cc1	15	43*	-1	7
O=c1c2cccc(Cl)c2nc2n1Cc1ccccc1-2	.	39*	.	.
CN1c2ccc(-c3ccccc3)cc2[C@@H]2[C@@H](CCN2C(=O)Nc2ccccc2F)[C@@H]1CO	.	.	-7	5
O=C(Nc1ccc2c(c1)OCCO2)C1C(c2ccccc2)=Nc2ccccc2N1C(=O)c1cccnc1 (stereo unspecified)	.	50*	.	.
